From PubChem BioAssay AID1159580 (chemical genetic matrix, 2015)
“And” between values parts separate entries of the source, which are not always exact repeats. Equal values may be shown once. In all, about 5,500 compounds went through this assay and about 2,000 (36%) were called active. Another 18% or so got no clear call; they are omitted. No stated cut-off is given here; in the data, active means normalized growth mostly below about 0.91 (no sharp cut-off); inconclusive means no clear call, values can overlap the other calls; inactive means mostly above about 0.92. This is one part of the list.

Assay: chemical genetic growth profiling, strain panel (AID 1159580);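 further: tested at 20 µM; growth read once vehicle control cultures reached saturation at 30 °C; 1 = growth at the plate median or of vehicle wells; lower values mean less growth of the strain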
Details: S. cerevisiae deletion strains, growth OD

Measured: normalized growth

Cn1nnnc1SCC1=C(C(=O)O)N2C(=O)C(NC(=O)C(O)c3ccccc3)C2SC1 (configuration not stated)
inactive: locus YAL013W, strain DEP1, hits give low values 1.02 | locus YAL021C, strain ccr4, hits give low values 0.97 | locus YAL026C, strain drs2, hits give low values 0.972 | locus YAL030W, strain snc1, hits give low values 0.983 | locus YBL061C, strain skt5, hits give low values 0.97 | locus YBR009C, strain hhf1, hits give low values 0.988 | locus YBR021W, strain FUR4, hits give low values 1.01 | locus YBR023C, strain chs3, hits give low values 0.964 | locus YBR171W, strain sec66, hits give low values 0.945 | locus YBR229C, strain ROT2, hits give low values 1.01 | locus YBR231C, strain swc5, hits give low values 0.991 | locus YBR279W, strain paf1, hits give low values 0.977 | locus YCL011C, strain gbp2, hits give low values 0.971 | locus YCL016C, strain dcc1, hits give low values 0.967 | locus YCL029C, strain bik1, hits give low values 0.996 | locus YCL061C, strain MRC1, hits give low values 0.968 | locus YCL069W, strain vba3, hits give low values 0.973 | locus YCR088W, strain abp1, hits give low values 0.975 | locus YDL005C, strain med2, hits give low values 0.972 | locus YDL035C, strain GPR1, hits give low values 1.03 | locus YDL040C, strain nat1, hits give low values 0.984 | locus YDL074C, strain BRE1, hits give low values 1.05 | locus YDL101C, strain DUN1, hits give low values 1.02 | locus YDL134C, strain PPH21, hits give low values 1.02 | locus YDL185W, strain tfp1, hits give low values 1 | locus YDL192W, strain arf1, hits give low values 1 | locus YDR001C, strain nth1, hits give low values 0.979 | locus YDR069C, strain doa4, hits give low values 0.978 | locus YDR101C, strain arx1, hits give low values 0.99 | locus YDR137W, strain rgp1, hits give low values 0.943 | locus YDR150W, strain NUM1, hits give low values 1.03 | locus YDR159W, strain sac3, hits give low values 0.985 | locus YDR162C, strain NBP2, hits give low values 1.06 | locus YDR195W, strain ref2 0.969 | locus YDR297W, strain sur2, hits give low values 0.983 | locus YDR318W, strain mcm21, hits give low values 0.996 | locus YDR334W, strain swr1, hits give low values 0.964 | locus YDR335W, strain msn5, hits give low values 0.978 | locus YDR388W, hits give low values 0.991 | locus YDR392W, strain spt3, hits give low values 0.873 | locus YDR502C, strain sam2, hits give low values 1.01 | locus YEL003W, strain gim4, hits give low values 0.995 | locus YEL037C, strain rad23, hits give low values 0.972 | locus YEL061C, strain CIN8 (second series), hits give low values 0.978 | locus YEL061C, strain CIN8, hits give low values 1.01 | locus YER015W, strain faa2, hits give low values 0.99 | locus YER016W, strain bim1, hits give low values 0.995 | locus YER110C, hits give low values 0.997 | locus YER111C, strain swi4, hits give low values 0.96 | locus YER155C, strain BEM2 (second series), hits give low values 0.973 | locus YER155C, strain BEM2, hits give low values 1.02 | locus YER167W, strain BCK2, hits give low values 1.02 | locus YFR010W, strain ubp6, hits give low values 0.974 | locus YGL078C, strain dbp3, hits give low values 1 | locus YGL086W, strain mad1, hits give low values 1 | locus YGL167C, strain pmr1, hits give low values 0.967 | locus YGL173C, strain kem1, hits give low values 0.97 | locus YGL227W, strain vid30, hits give low values 0.984 | locus YGL240W, strain doc1, hits give low values 0.992 | locus YGL248W, strain PDE1, hits give low values 1.02 | locus YGL253W, strain hxk2, hits give low values 0.98 | locus YGR078C, strain PAC10, hits give low values 1.05 | locus YGR135W, strain pre9, hits give low values 1.01 | locus YGR229C, strain SMI1, hits give low values 1.03 | locus YGR252W, strain gcn5, hits give low values 0.972 | locus YHR013C, strain ard1, hits give low values 0.952 | locus YHR027C, strain rpn1, hits give low values 0.968 | locus YHR030C, strain SLT2, hits give low values 1.01 and 0.991 | locus YHR079C, strain IRE1 (second series), hits give low values 1 | locus YHR079C, strain IRE1, hits give low values 0.984 | locus YHR094C, strain hxt1, hits give low values 1 | locus YHR129C, strain ARP1, hits give low values 1.01 | locus YHR142W, strain chs7, hits give low values 0.951 | locus YHR200W, strain rpn10, hits give low values 1.01 | locus YIL066C, strain RNR3, hits give low values 1.02 | locus YIL073C, strain SPO22, hits give low values 1.03 | locus YIL125W, strain kgd1, hits give low values 1.01 | locus YIR030C, strain dcg1, hits give low values 1 | locus YJL092W, strain hpr5, hits give low values 0.976 | locus YJL095W, strain BCK1 (second series), hits give low values 0.987 | locus YJL095W, strain BCK1, hits give low values 1.02 and 0.987 | locus YJL115W, strain asf1, hits give low values 0.958 | locus YJL129C, strain trk1, hits give low values 0.973 | locus YJL134W, strain LCB3, hits give low values 1.01 | locus YJL154C, strain vps35, hits give low values 0.982 | locus YJL164C, strain tpk1, hits give low values 0.954 | locus YJL166W, strain qcr8, hits give low values 0.968 | locus YJL168C, strain set2, hits give low values 0.995 | locus YJL187C, strain SWE1 (second series), hits give low values 1.02 | locus YJL187C, strain SWE1, hits give low values 0.974 | locus YJR043C, strain POL32, hits give low values 1.02 | locus YJR066W, strain TOR1, hits give low values 0.938
